We go through 1 sequence from article PMC7862700, “An all-to-all approach to the identification of sequence-specific readers for epigenetic DNA modifications on cytosine”.

Holding throughout (test): DAPPL (digital affinity profiling via proximity ligation, sequencing); 10 mM Tris-HCl pH 7.5, 50 mM NaCl, 1 mM DTT, 4% glycerol, room temperature, 30 min; GST-TFs on glutathione beads, 16-mer random dsDNA library, 0.1% formaldehyde crosslink after washing; high values mean tight binding
One experiment has as its target T1, FEV (Homo sapiens, UniProt Q99581 1-238).
T1 sequence: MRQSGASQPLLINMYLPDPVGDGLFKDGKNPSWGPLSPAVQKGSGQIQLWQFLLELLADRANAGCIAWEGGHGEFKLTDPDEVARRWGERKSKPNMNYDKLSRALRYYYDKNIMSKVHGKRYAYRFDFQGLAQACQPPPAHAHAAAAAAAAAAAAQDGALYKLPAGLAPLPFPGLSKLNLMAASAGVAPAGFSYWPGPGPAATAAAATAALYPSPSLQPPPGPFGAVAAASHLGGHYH
Particulars: protein: recombinant; tags: N-terminal GST; dsDNA, one strand shown. An outline of the steps:
(§1)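 Beads coated with glutathione captured GST-fused human transcription factors that had been expressed in yeast, and the factors were then given DNA barcodes and pooled with a tag-only sample. The pools were incubated with 200 nmole of a random double-stranded 16-mer DNA library in Tris/NaCl/DTT/glycerol buffer for 30 min at room temperature, washed, crosslinked with 0.1% formaldehyde and proximity-ligated with BsaI/T4 ligase at 37 °C for 1 h. PCR amplification and Illumina NextSeq500 sequencing came last. Binding signal is each hexamer's read frequency for a factor divided by its frequency for the tag-only sample.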

The target in another experiment is ETV5 (Homo sapiens, UniProt P41161 1-510). As to conditions: protein: recombinant; tags: N-terminal GST; dsDNA, one strand shown. A digest of the protocol:
as §1

A further experiment concerns the target HSF1 (Homo sapiens, UniProt Q00613 1-529). Particulars: protein: recombinant; tags: N-terminal GST; chain copies: 3; dsDNA, one strand shown. An outline of the steps: as §1
The target in the next experiment is T2, SPIC (Homo sapiens, UniProt Q8N5J4 1-248).
T2 sequence: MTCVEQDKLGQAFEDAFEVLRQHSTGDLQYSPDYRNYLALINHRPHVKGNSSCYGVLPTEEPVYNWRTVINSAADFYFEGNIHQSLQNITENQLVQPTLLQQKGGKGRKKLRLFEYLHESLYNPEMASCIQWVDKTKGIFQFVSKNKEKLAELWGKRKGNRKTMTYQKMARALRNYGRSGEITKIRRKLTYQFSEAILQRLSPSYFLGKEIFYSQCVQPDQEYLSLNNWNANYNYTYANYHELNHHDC
Particulars: protein: recombinant; tags: N-terminal GST; dsDNA, one strand shown. A digest of the protocol:
as §1

For another experiment, the target named is ELF4 (Homo sapiens, UniProt Q99607 1-663). Particulars: protein: recombinant; tags: N-terminal GST; dsDNA, one strand shown. A digest of the protocol:
as §1

The target in another experiment is T3, ELK4 (Homo sapiens, UniProt P28324-2 1-405).
T3 sequence: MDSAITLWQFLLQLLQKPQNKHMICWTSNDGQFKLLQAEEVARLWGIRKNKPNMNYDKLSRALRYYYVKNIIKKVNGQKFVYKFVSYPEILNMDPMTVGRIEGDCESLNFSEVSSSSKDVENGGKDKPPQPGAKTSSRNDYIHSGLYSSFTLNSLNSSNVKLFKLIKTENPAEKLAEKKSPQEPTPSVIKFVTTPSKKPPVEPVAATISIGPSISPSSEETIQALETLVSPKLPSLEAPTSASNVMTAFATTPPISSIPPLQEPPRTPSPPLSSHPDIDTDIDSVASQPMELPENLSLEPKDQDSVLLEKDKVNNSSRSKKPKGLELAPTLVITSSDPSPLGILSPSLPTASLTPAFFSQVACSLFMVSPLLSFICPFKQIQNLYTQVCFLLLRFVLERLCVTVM
As to conditions: protein: recombinant; tags: N-terminal GST; dsDNA, one strand shown. An outline of the steps:
as §1

The target in the next experiment is T4, ETV2 (Homo sapiens, UniProt O00321 1-342).
T4 sequence: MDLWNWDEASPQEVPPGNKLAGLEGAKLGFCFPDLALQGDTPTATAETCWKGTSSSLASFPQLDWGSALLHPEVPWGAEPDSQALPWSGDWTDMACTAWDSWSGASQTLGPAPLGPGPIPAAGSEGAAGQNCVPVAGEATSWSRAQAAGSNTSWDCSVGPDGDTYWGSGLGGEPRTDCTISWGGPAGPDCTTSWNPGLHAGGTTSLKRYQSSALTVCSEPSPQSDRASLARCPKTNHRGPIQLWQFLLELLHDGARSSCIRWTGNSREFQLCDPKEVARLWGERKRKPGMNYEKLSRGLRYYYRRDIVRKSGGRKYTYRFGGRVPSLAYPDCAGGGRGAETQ
Particulars: protein: recombinant; tags: N-terminal GST; dsDNA, one strand shown. A digest of the protocol: as §1

A further experiment deals with T5, ELF3 (Homo sapiens, UniProt P78545 1-371).
T5 sequence: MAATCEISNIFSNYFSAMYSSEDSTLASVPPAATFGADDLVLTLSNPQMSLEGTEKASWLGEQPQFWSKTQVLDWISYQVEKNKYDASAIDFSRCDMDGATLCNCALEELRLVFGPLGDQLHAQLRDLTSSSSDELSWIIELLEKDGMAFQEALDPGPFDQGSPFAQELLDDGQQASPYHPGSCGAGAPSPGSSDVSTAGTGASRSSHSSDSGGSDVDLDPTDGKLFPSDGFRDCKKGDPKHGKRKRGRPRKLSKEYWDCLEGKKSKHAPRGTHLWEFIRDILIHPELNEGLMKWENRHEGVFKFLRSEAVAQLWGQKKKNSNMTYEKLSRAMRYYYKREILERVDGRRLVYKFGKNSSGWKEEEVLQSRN
As to conditions: protein: recombinant; tags: N-terminal GST; dsDNA, one strand shown. A digest of the protocol:
as §1

For another experiment, the target named is CRX (Homo sapiens, UniProt O43186 1-299). Particulars: protein: recombinant; tags: N-terminal GST; dsDNA, one strand shown. An outline of the steps:
as §1

The target in another experiment is ETV1 (Homo sapiens, UniProt P50549 1-477). As to conditions: protein: recombinant; tags: N-terminal GST; dsDNA, one strand shown. An outline of the steps: as §1
For another experiment, the target named is T6, ERF (Homo sapiens, UniProt P50548 1-548).
T6 sequence: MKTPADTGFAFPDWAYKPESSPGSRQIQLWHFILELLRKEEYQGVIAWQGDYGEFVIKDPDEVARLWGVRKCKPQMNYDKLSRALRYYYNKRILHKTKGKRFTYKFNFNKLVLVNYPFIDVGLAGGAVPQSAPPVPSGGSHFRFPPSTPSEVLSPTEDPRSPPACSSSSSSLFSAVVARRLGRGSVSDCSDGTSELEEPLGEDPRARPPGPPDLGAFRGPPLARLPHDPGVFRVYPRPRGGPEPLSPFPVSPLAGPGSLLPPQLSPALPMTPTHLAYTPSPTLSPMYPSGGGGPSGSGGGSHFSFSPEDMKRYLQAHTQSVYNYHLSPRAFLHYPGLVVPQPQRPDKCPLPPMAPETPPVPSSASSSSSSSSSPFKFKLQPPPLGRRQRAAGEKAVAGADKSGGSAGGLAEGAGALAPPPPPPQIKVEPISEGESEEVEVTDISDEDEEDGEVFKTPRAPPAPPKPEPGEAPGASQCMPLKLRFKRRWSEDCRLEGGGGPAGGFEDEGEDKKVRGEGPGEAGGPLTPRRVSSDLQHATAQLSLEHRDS
As to conditions: protein: recombinant; tags: N-terminal GST; dsDNA, one strand shown. A digest of the protocol: as §1

The target in another experiment is T7, ETV3L (Homo sapiens, UniProt Q6ZN32 1-361).
T7 sequence: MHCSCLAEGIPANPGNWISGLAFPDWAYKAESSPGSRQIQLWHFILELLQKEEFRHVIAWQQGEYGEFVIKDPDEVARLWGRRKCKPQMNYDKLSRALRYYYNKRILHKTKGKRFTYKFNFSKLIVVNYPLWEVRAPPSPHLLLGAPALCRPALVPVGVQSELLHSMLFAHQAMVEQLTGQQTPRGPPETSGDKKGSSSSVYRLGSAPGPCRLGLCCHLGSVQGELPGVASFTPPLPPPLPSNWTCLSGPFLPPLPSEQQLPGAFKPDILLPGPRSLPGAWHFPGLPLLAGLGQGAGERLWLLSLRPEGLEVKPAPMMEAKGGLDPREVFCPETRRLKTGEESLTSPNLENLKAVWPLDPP
As to conditions: protein: recombinant; tags: N-terminal GST; dsDNA, one strand shown. A digest of the protocol:
as §1

A further experiment has as its target T8, ETS2 (Homo sapiens, UniProt P15036 1-469).
T8 sequence: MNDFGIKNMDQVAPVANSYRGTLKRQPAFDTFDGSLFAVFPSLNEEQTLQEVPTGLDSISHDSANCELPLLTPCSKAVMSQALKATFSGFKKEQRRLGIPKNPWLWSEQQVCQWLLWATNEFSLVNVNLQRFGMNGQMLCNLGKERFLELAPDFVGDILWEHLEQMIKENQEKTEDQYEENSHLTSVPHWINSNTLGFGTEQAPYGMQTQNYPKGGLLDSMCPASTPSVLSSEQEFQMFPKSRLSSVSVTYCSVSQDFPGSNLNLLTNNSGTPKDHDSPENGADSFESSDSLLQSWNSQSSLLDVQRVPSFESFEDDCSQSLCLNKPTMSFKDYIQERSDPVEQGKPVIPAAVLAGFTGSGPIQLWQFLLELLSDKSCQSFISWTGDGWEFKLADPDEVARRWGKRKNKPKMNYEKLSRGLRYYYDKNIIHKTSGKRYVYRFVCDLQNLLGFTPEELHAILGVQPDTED
Particulars: protein: recombinant; tags: N-terminal GST; dsDNA, one strand shown. An outline of the steps:
as §1

The target in a further experiment is T9, SPDEF (Homo sapiens, UniProt O95238 1-335).
T9 sequence: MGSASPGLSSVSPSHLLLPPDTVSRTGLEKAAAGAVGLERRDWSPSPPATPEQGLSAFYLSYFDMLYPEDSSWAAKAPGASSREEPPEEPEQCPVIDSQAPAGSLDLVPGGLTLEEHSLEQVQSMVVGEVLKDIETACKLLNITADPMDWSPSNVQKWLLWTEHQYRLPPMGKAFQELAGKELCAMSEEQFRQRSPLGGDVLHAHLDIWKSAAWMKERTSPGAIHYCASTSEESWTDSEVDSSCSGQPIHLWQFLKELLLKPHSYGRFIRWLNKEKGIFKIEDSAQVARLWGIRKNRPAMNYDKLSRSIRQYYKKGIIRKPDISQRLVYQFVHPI
Particulars: protein: recombinant; tags: N-terminal GST; dsDNA, one strand shown. An outline of the steps: as §1

In the next experiment the target is T10, ETV7 (Homo sapiens, UniProt Q9Y603 1-341).
T10 sequence: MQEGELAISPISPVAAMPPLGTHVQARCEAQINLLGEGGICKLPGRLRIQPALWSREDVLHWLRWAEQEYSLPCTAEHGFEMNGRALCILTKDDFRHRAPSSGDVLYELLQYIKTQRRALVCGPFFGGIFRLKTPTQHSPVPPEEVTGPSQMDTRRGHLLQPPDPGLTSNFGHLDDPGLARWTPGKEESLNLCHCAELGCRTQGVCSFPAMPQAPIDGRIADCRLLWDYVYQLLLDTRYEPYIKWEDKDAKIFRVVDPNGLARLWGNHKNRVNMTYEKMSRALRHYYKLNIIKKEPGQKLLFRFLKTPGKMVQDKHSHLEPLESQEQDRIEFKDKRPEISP
As to conditions: protein: recombinant; tags: N-terminal GST; dsDNA, one strand shown. An outline of the steps: as §1

The target in the next experiment is T11, ELF5 (Homo sapiens, UniProt Q9UKW6-2 1-255).
T11 sequence: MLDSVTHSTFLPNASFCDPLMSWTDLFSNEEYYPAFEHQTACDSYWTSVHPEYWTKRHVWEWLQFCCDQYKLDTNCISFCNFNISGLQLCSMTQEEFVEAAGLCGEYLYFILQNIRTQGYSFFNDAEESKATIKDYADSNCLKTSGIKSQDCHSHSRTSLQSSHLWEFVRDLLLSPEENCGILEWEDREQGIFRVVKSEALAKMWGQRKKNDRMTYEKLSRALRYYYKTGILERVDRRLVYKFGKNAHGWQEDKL
Particulars: protein: recombinant; tags: N-terminal GST; dsDNA, one strand shown. A digest of the protocol: as §1

A further experiment deals with T12, ETV3 (Homo sapiens, UniProt P41162-2 1-143).
T12 sequence: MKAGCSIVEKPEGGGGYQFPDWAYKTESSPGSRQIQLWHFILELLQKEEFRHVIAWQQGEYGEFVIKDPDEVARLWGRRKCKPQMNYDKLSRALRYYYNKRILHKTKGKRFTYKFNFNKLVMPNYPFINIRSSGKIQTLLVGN
Particulars: protein: recombinant; tags: N-terminal GST; dsDNA, one strand shown. A digest of the protocol:
as §1

A further experiment addresses ETV6 (Homo sapiens, UniProt P41212 1-452). Particulars: protein: recombinant; tags: N-terminal GST; dsDNA, one strand shown. An outline of the steps: as §1

Chain of ETV6 (P41212 whole entry): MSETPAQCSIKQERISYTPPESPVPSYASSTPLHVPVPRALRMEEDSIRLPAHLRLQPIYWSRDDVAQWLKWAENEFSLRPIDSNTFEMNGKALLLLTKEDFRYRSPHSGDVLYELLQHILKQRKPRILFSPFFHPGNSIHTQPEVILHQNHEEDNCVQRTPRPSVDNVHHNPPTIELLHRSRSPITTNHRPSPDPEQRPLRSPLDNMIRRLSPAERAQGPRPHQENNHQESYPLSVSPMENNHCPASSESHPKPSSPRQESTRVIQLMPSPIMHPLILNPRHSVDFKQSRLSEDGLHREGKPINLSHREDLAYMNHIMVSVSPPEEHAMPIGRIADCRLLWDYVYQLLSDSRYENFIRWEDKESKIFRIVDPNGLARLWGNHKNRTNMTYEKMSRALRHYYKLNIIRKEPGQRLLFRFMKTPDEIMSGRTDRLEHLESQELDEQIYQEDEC
Chain of CRX (O43186 whole entry): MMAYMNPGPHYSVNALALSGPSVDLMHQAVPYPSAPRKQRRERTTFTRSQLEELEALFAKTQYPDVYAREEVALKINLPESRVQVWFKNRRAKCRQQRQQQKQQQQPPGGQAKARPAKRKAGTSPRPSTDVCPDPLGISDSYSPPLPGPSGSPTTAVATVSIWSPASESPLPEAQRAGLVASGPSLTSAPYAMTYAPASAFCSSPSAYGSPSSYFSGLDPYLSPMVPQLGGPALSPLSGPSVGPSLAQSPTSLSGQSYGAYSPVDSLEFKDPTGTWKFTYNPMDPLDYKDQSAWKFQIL
Chain of ETV5 (P41161 whole entry): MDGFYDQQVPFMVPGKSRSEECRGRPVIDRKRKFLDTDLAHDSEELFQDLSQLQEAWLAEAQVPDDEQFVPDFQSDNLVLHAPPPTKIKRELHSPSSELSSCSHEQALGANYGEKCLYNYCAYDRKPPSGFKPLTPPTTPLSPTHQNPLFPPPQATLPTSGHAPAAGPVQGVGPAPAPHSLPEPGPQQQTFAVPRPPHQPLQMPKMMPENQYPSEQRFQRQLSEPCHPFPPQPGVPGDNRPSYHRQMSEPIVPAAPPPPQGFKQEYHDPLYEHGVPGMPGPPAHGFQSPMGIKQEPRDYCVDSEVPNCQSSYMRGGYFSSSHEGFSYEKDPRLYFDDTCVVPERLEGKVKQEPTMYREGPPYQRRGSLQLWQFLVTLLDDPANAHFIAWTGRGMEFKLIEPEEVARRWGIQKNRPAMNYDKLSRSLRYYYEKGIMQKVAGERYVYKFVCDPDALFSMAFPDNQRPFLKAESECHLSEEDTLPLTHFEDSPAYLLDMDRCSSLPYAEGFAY
Chain of ELF4 (Q99607 whole entry): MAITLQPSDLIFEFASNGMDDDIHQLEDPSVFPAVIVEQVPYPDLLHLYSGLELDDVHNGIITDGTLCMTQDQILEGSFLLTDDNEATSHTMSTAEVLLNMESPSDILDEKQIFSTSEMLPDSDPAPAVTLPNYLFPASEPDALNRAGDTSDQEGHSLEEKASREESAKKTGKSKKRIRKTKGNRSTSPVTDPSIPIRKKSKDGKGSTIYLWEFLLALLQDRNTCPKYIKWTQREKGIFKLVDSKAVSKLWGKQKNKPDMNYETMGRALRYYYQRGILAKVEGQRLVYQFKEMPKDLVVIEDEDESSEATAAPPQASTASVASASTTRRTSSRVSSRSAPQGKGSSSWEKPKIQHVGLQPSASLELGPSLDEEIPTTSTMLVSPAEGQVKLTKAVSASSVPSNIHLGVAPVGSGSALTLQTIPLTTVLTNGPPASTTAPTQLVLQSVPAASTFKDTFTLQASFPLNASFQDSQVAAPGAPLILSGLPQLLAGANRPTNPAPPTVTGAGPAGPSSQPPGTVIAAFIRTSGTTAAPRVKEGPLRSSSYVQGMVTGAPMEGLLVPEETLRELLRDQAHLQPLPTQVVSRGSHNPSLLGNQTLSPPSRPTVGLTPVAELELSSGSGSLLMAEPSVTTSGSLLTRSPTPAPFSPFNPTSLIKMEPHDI
Chain of ETV1 (P50549 whole entry): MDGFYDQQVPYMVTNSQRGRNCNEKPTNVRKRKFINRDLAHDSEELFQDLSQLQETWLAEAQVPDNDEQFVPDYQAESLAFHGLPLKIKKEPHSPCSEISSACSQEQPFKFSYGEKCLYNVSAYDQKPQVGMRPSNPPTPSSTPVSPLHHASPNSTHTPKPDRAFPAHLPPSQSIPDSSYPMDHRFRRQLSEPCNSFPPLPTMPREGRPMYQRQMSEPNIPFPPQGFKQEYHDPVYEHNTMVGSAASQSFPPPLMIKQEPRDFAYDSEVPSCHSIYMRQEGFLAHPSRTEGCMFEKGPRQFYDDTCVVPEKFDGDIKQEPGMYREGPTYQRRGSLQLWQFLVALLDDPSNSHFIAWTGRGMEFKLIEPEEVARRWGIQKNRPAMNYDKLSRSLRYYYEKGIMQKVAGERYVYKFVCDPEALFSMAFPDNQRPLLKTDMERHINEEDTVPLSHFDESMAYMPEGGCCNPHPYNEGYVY
Chain of HSF1 (Q00613 whole entry): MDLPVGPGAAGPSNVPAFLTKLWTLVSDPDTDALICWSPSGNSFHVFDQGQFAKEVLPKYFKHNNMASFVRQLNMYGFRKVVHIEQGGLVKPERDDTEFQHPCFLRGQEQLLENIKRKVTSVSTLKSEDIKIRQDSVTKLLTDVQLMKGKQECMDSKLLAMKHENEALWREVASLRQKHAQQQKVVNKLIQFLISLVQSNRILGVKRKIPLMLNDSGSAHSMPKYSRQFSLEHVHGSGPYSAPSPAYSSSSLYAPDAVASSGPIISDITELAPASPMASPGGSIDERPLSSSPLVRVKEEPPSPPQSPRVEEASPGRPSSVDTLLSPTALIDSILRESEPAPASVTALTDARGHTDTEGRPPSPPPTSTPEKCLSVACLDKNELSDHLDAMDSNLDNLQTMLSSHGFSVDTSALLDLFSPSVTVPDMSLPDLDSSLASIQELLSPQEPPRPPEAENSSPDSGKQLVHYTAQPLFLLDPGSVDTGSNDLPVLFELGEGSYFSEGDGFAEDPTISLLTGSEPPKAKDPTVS

As for GCCTCT, the binding signal is 1.39 fold enrichment (6-mer frequency, TF over GST control) with FEV; 1.39 fold enrichment (6-mer frequency, TF over GST control) in the experiment with ETV5; 1.25 fold enrichment (6-mer frequency, TF over GST control) with HSF1; 1.21 fold enrichment (6-mer frequency, TF over GST control) in the experiment with SPIC; 1.42 fold enrichment (6-mer frequency, TF over GST control) with ELF4; 1.28 fold enrichment (6-mer frequency, TF over GST control) with ELK4. Further, the binding signal is 1.45 fold enrichment (6-mer frequency, TF over GST control) with ETV2; 1.28 fold enrichment (6-mer frequency, TF over GST control) with ELF3; 1.28 fold enrichment (6-mer frequency, TF over GST control) with CRX; 1.32 fold enrichment (6-mer frequency, TF over GST control) with ETV1; 1.25 fold enrichment (6-mer frequency, TF over GST control) with ERF; 1.32 fold enrichment (6-mer frequency, TF over GST control) in the experiment with ETV3L. In addition, the binding signal is 1.25 fold enrichment (6-mer frequency, TF over GST control) with ETS2; 1.3 fold enrichment (6-mer frequency, TF over GST control) with SPDEF; 1.35 fold enrichment (6-mer frequency, TF over GST control) in the experiment with ETV7; 1.27 fold enrichment (6-mer frequency, TF over GST control) in the experiment with ELF5; 1.34 fold enrichment (6-mer frequency, TF over GST control) in the experiment with ETV3; 1.35 fold enrichment (6-mer frequency, TF over GST control) with ETV6.
